SW480 rerep = inducers of DNA re-replication in SW480 colon cancer cells; Potency, µM (titrated, usually from 46.1 µM), actives largely listed as activators; SW480 DNA re-replication, Hoechst DNA content imaging, 48 h; AID 624297; 340,000 tested, 1.8% active; note: nearly all actives have a fitted effect of over 55% in size
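Quantitative HTS format with DMSO vehicle controls; 48 hr drug incubation at 37 C, then 40 min Hoechst staining and scanning imager measurement at 405 nm excitation.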
HT1080 IDH1KD tx = HT-1080 IDH1 knockdown cell toxicity (counter line); AID 686971; HT-1080 IDH1 knockdown viability, ATP luminescence, 48 h; Potency, µM (highest dose often 46.1 µM), usual class: cytotoxic; 360,000 tested, 2% active
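Using the IDH1-knockdown HT-1080 line run in the same batch and compound series as the NT line, viability after 48 h at 37 °C was determined by CellTiter-Glo luminescence and expressed as % activity.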
KB-V1 cytotox = kills drug-selected multidrug resistant KB-V1 cells; KB-V1 MDR cells viability, CellTiter-Glo, 72 h; Potency, µM (titrated, usually from 46.1 µM), actives largely listed as cytotoxic; 400,000 tested, 3.4% active; AID 1347076; note: nearly all actives have a fitted effect of over 60% in size
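qHTS viability screen in drug-selected KB-V1 MDR cells: 72 h compound treatment at 37 degrees C, ATP luminescence end point.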
KB-3-1 tox = kills parental KB-3-1 adenocarcinoma cells | KB-3-1 viability, CellTiter-Glo ATP luminescence, 72 h | Potency, µM (highest dose often 46.1 µM), hits mostly cytotoxic | 400,000 tested, 1.4% active | AID 1347075; note: nearly all actives have a fitted effect of over 60% in size
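Here the drug-naive KB-3-1 line serves as comparator for MDR sub-line selectivity; cells received compound titrations, 72 h at 37 °C, then CellTiter-Glo readout.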
MCF10A rereplic = induces DNA re-replication in MCF 10a normal breast cells. AID 624296. MCF 10A DNA re-replication, Hoechst nuclear intensity, 48 h. Potency, µM (titrated, usually from 46.1 µM), actives largely listed as activators. 350,000 tested, 2.9% active; note: nearly all actives have a fitted effect of over 50% in size
HT1080NT lethal = kills 2HG-producing HT-1080-NT fibrosarcoma cells; 360,000 tested, 1.6% active; HT-1080-NT fibrosarcoma viability, CellTiter-Glo ATP luminescence, 48 h; AID 686970; Potency, µM (highest dose often 46.1 µM), usual class: cytotoxic;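 note: NT is the 2HG producing partner of a matched IDH1 knockdown line; nearly all actives have a fitted effect of over 55% in size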
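Fibrosarcoma NT cells, 750 per well in 5% FBS RPMI, were exposed to compound for 48 hours. Viability: CellTiter-Glo luminescence.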
Numbers stand for hits; i = inactive; ? = inconclusive; nt = no result given; [ ] = dose if it differs, or a comment. In the library only some 8% were active in any assay of this set; here they are far more common. Calls come from the whole dose curve; as a rule, active = well fitted curve in the direction sought with a large enough effect; inconclusive = small, poorly fitted or top-dose-only effect, or another doubt; inactive = no such curve, though single readings can be large; an effect the other way counts as inactive or inconclusive.

SMILES | SW480 rerep | HT1080 IDH1KD tx | KB-V1 cytotox | KB-3-1 tox | MCF10A rereplic | HT1080NT lethal
CCN(C)c1ccc(/C=C/c2ccnc3ccccc23)cc1 | nt | nt | ? | i | nt | nt
CN1N/C(=C\c2ccccc2)N=C2C(=O)N(C)C(=O)N=C21 | nt | nt | i | i | nt | nt
Cc1ccnc2ccc(F)cc12 | nt | nt | i | i | nt | nt
Cc1noc(C)c1C(=O)Nc1ccc(S(=O)(=O)N2CCC(C)CC2)cc1 | 18.4µM | i | ? | i | i | i[9.24 µM]
COc1ccc(/C=N/NC(=S)Nc2cc(S(=O)(=O)N3CCOCC3)ccc2N2CCOCC2)cc1O | ? | 16µM | ? | ? | ? | 21µM
O=[N+]([O-])c1ccc(N2CCC(=NOCc3ccc(Cl)cc3)CC2)cc1 | i | i | 15µM | i | i | ?
O=C(CSc1cccc[n+]1[O-])c1cc2ccccc2o1 | 13µM | 16.4µM | 20.6µM | 18.4µM | i | 7.31µM
CCN(C(C)=O)c1nc(CSc2nnc(NC(C)C)s2)cs1 | i | i | 23µM | i | i | i
O=C(Nc1cc(S(=O)(=O)N2CCOCC2)ccc1N1CCOCC1)c1cnccn1 | i | i | 10µM | i | i | i
Cc1cc(C)c2oc(-c3ccc(C)c(NC(=O)/C=C/c4ccco4)c3)nc2c1 | nt | nt | i | i | nt | nt
Cc1c(C(=O)NCc2cccc([N+](=O)[O-])c2)sc(=O)n1Cc1ccc(F)cc1 | nt | i | ? | i | nt | i
O=C1NC(Cc2ccc(O)cc2)c2nc3cc(F)c(F)cc3c(=O)n2-c2cc3ccccc3cc21 (centres undefined) | nt | 18µM | i | ? | nt | ?
CCOC(=O)c1cnc(SC)nc1Sc1ccccc1Cl | i | i[9.24 µM] | i | i | ? | i
O=C(Cn1c(=O)c(=O)n(Cc2ccccc2)c2ccc(Cl)cc21)Nc1ccc(F)cc1F | i | ? | i | ? | i | i
Cc1ccc(Nc2c(-c3ccccn3)nc3ccc(Br)cn23)cc1 | nt | nt | ? | i | nt | nt
CC(C)c1ccc(NC(=O)CSC2=Nc3ccccc3C3=NC(CC(=O)NCc4ccco4)C(=O)N23)cc1 (centres undefined) | nt | nt | i | i | nt | nt
COc1ccc(C(=O)NCCS(=O)(=O)N2CCN(C(=O)c3ccco3)CC2)cc1 | 4.1µM | i | i | i | i | i
Cc1ccc(NC(=O)c2cc(NC(=O)c3ccco3)ccc2N2CCOCC2)cc1 | i | i | i | i | ? | i
CCOC(=O)c1c(NC(=O)C2COc3ccccc3O2)sc2c1CC(C)(C)NC2(C)C (centres undefined) | ? | 16µM | i | ? | ? | ?
O=c1[nH]c2ccccc2nc1/C=C/c1ccc(F)cc1 | ? | i | i | i | 6.5µM | i
N#Cc1cnn2c(N)c(-c3ccc(Cl)cc3)cnc12 | ? | i | 4.1µM | ? | i | ?
CCC(C)NCCOCCOc1cc(C)c(Cl)c(C)c1 (centres undefined) | ? | 21µM | ? | ? | ? | 21µM
COCC(=O)Nc1ccccc1-c1ccccc1 | i | i | i | i | i | i
COc1cccc(NC(=S)N2CCN(C/C=C/c3ccccc3)CC2)c1 | i | ? | ? | i | i | 13µM
CCn1cc(C(=O)N2CCN(c3cccc(Cl)c3)CC2)c(=O)c2cc(S(=O)(=O)N3CCOCC3)ccc21 | nt | nt | i | i | nt | nt
SMILES | SW480 rerep | HT1080 IDH1KD tx | KB-V1 cytotox | KB-3-1 tox | MCF10A rereplic | HT1080NT lethal
CC1CCCC(C)N1C(=C(Cl)Cl)C(=C1SCCS1)[N+](=O)[O-] (centres undefined) | i | i | ? | 26µM | i | i
CC(=O)Nc1ccc(/C=C/c2sc3ccccc3[n+]2CCCCI)cc1 | nt | nt | i | i | nt | nt
Cc1ccc(SCCNC(=O)c2ccc(C)c([N+](=O)[O-])c2)cc1 | i | i | 23.1µM | i | i | i
COc1ccccc1NC(=S)NC1CCCCC1 | i | i | i | i | i | i
O=C(CNC(=O)c1ccccc1)N/N=C/c1ccc([N+](=O)[O-])s1 | ? | i | ? | ? | ? | i
CCN(CC)CCCNC(=O)c1cc(-c2ccccc2)c(N2CCCCC2)s1 | i | ? | ? | 18.4µM | i | ?
CCC(Sc1ncc(S(=O)(=O)c2ccc(Cl)cc2)c(=O)[nH]1)C(=O)Nc1ccc(OC)cc1 (centres undefined) | nt | nt | i | i | nt | nt
CCOc1ccc(C(=O)Nc2ccc(NC(=O)c3ccco3)c(Cl)c2)cc1Br | i | ? | i | i | 5.8µM | ?
Cc1ccnc2c(N)cccc12 | nt | nt | i | ? | nt | nt
O=P(CCCCCCCCCP(=O)(c1ccccc1)c1ccccc1)(c1ccccc1)c1ccccc1 | i | 23µM | 15µM | ? | ? | 18µM
CCCCn1cc(S(=O)(=O)c2ccc(CC)cc2)c(=O)c2cc(F)c(N3CCCC(C)C3)cc21 (centres undefined) | nt | nt | i | i | nt | nt
COc1ccc(C(=O)NCC(c2ccc(N(C)C)cc2)N2CCCC2)c(OC)c1 (centres undefined) | nt | nt | i | i | nt | nt
CCOc1ccccc1NC(C)C(=O)Nc1cc(C(F)(F)F)ccc1N1CCOCC1 (centres undefined) | i | i | 5.8µM | ? | i | i
COc1cc(-c2nnc(CSc3nnc(Nc4ccc(C(C)C)cc4)s3)o2)cc(OC)c1OC | i | 16µM | 21µM | i | 15µM | ?
COc1ccc(N2CC(NC(=O)c3c(F)cccc3Cl)CC2=O)cc1OC (centres undefined) | nt | nt | i | i | nt | nt
CN(C)c1ccc(/C=C/c2cccc3cc4ccccc4nc23)cc1 | nt | nt | i | 4.1µM | nt | nt
Cc1ccccc1NC(=O)CSc1nnc(CNC(=O)c2ccco2)n1C | i | i | i | i | i | i
Cc1oc(C(C)(C)C)cc1C(=O)Nc1ccc2c(c1)OCCO2 | i | i | 20.6µM | i | i | i
C/C(=N\OCC(=O)NCC(F)(F)F)c1cc2ccccc2o1 | i | i | i | i | i | i
CC1CCC(C(C)C)C(OC(=O)C[n+]2cc(-c3ccc(Cl)cc3)n3c2CCCCC3)C1 (centres undefined) | ? | 21µM | i | ? | ? | 21µM
CCc1ccc(-n2c(=O)c3sc4ccccc4c3n(CC(=O)N3CCCC3)c2=O)cc1 | nt | nt | i | i | nt | nt
Cc1nc2sc(C)c(C)n2c(=O)c1S(=O)(=O)N1CCN(c2ccccc2F)CC1 | nt | nt | i | i | nt | nt
O=C(CN(Cc1cccs1)C(=O)CSc1nnc(COc2ccccc2)o1)NC1CCCC1 | ? | i | i | i | 10µM | i
c1ccc2c3c([nH]c2c1)CCCC3 | nt | nt | i | i | nt | nt
O=C(NCCCc1nc2ccccc2n1CCOc1ccccc1)C1CCCCC1 | nt | nt | i | i | nt | nt
COC(=O)C(Cc1cnc(Cl)s1)(C(=O)OC)c1ccc([N+](=O)[O-])cc1[N+](=O)[O-] | i[9.22 µM] | i | ? | ? | i | i
Nc1cccc(N2C(=O)c3cccc4c(N)ccc(c34)C2=O)c1 | i | i | i | i | i | i
COC(=O)/C=C1/SC(=Nc2ccc(Cl)c(Cl)c2)NC1=O | i | i | i | i | 25.9µM | i
CCc1cccc(CC)c1NC(=O)CCS(=O)(=O)c1ccc(Br)s1 | nt | nt | i | i | nt | nt
O=C(N/N=C/c1c[nH]c2ccccc12)c1cc(-c2cccc3ccccc23)n[nH]1 | ? | 8.2µM | i | ? | 9.2µM | ?

From PubChem
